Source: the supplement of paper PMC7366291
Structures can show the parent of a compound that is named as a salt. ± gives the standard deviation.

system: Danio rerio Tg(wt1b:EGFP) embryo, pronephros; test: glomerular separation, fold change vs DMSO control; higher = glomeruli further apart (abnormal); settings: 25 µM; exposure: 24-48 hpf
How it was run: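 Dechorionated Tg(wt1b:EGFP) zebrafish embryos were kept from 24 to 48 hpf at 28.5°C in HEPES-buffered E3 containing 0.003% PTU, 0.5% DMSO and 25 μM compound. The pronephroi were then imaged from the dorsal side in agarose-filled 96-well plates at 470 nm with 10 z-slices, and 16 reference points were placed by hand on maximum projections in Fiji so that a macro could calculate distances and angles. Values lying more than 2 SD from the mean of a feature were discarded. Every feature is given as a fold change against the mean of DMSO-treated embryos from the same day.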

CC(=O)NCCCS(=O)(=O)O [Acamprosate calcium] and CC(=O)NS(=O)(=O)c1ccc(N)cc1 [Sulfacetamide sodic hydrate] are within error of each other in glomerular separation: 1.02 ± 0.41 for the first, 0.937 ± 0.25 for the second.

CC(C)NNC(=O)c1ccncc1 [Iproniazide phosphate] and CC(C)NCC(O)c1ccc(O)c(O)c1 (single isomer, unassigned; (+)) [(+)-Isoproterenol (+)-bitartrate salt] are within error of each other in glomerular separation: 0.735 ± 0.21 for the first, 1.57 ± 0.7 for the second.

C=C1C(=O)O[C@H]2[C@H]1CC/C(C)=C/CC[C@@]1(C)O[C@@H]21 [Parthenolide] and C[C@]12CC[C@@H]3c4ccc(O)cc4CC[C@H]3[C@@H]1CC[C@@H]2O [Estradiol-17 beta] are within error of each other in glomerular separation: 2.81 ± 1.2 for the first, 3.16 ± 1.2 for the second.

CN(C)CC/C=C1\c2ccccc2CSc2ccccc21 [Dosulepin hydrochloride] and CC(C)NC[C@H](O)COc1cccc2ccccc12 [(S)-propranolol hydrochloride] are within error of each other in glomerular separation: 1.15 ± 0.25 for the first, 0.888 ± 0.27 for the second.

Nc1ccc(O)c(C(=O)O)c1 [Mesalamine] and CCN(CC)CCOC(=O)c1ccc(N)cc1 [Procaine hydrochloride] are within error of each other in glomerular separation: 1.23 ± 0.36 for the first, 0.828 ± 0.2 for the second.

Compared with O=C(Oc1cccc2cccnc12)c1ccccc1 [Benzoxiquine], Nc1nc(CC(=O)Nc2ccc(CCNC[C@H](O)c3ccccc3)cc2)cs1 [Mirabegron] is lower in glomerular separation: 3.04 ± 1.1 for the first, 0.841 ± 0.26 for the second.

CCC(=O)O[C@@H](O[P@](=O)(CCCCc1ccccc1)CC(=O)N1C[C@H](C2CCCCC2)C[C@H]1C(=O)O)C(C)C [Fosinopril] and OC(CCN1CCCC1)(c1ccccc1)C1CCCCC1 (stereo not given) [Procyclidine hydrochloride] are within error of each other in glomerular separation: 1.05 ± 0.44 for the first, 0.639 ± 0.26 for the second.

Going from C#C[C@]1(O)CC[C@H]2[C@@H]3CCC4=Cc5oncc5C[C@]4(C)[C@H]3CC[C@@]21C [Danazol] to C[C@@H]1C[C@H]2[C@@H]3CCC4=CC(=O)C=C[C@]4(C)[C@@]3(Cl)[C@@H](O)C[C@]2(C)[C@@]1(OC(=O)c1ccco1)C(=O)CCl [Mometasone furoate], the glomerular separation falls from 3.7 ± 1.5 to 0.99 ± 0.37.

Compared with CC(NCCC(c1ccccc1)c1ccccc1)c1ccccc1 (stereo not given) [Fendiline hydrochloride], Cc1cccc(C)c1NC(=O)CN1CCN(CCCC(c2ccc(F)cc2)c2ccc(F)cc2)CC1 [Lidoflazine] is higher in glomerular separation: 1.17 ± 0.28 for the first, 3 ± 1.2 for the second.

NC(Cc1cc(I)c(Oc2cc(I)c(O)c(I)c2)c(I)c1)C(=O)O (stereo not given) [Thyroxine (L)] and NS(=O)(=O)c1cc(C(=O)O)cc(N2CCCC2)c1Oc1ccccc1 [Piretanide] are within error of each other in glomerular separation: 1.12 ± 0.3 for the first, 1.08 ± 0.68 for the second.

c1cnc(N2CCN(Cc3ccc4c(c3)OCO4)CC2)nc1 [Piribedil hydrochloride] and O=C(COc1ccc(Cl)cc1)N1CCN(Cc2ccc3c(c2)OCO3)CC1 [Fipexide hydrochloride] are within error of each other in glomerular separation: 1.01 ± 0.4 for the first, 1.26 ± 0.55 for the second.

Nc1c(Br)cc(Br)cc1CN[C@H]1CC[C@H](O)CC1 [Ambroxol hydrochloride] and C[C@@H]1CN(c2c(F)c(N)c3c(=O)c(C(=O)O)cn(C4CC4)c3c2F)C[C@H](C)N1 [Sparfloxacin] are within error of each other in glomerular separation: 1.05 ± 0.28 for the first, 0.812 ± 0.23 for the second.

O=C(c1ccc(F)cc1)C1CCN(CCn2c(=O)[nH]c3ccccc3c2=O)CC1 [Ketanserin tartrate hydrate] and Cc1[nH]cnc1CN1CCc2c(c3ccccc3n2C)C1=O [Alosetron hydrochloride] are within error of each other in glomerular separation: 0.846 ± 0.25 for the first, 0.809 ± 0.28 for the second.

CCN(CC)CCCC(C)Nc1c2ccc(Cl)cc2nc2ccc(OC)cc12 (stereo not given) [Quinacrine dihydrochloride hydrate] and C#CCN(C)CCCOc1ccc(Cl)cc1Cl [Clorgyline hydrochloride] are within error of each other in glomerular separation: 0.766 ± 0.2 for the first, 0.959 ± 0.32 for the second.

Clc1ccc(C(Cn2ccnc2)OCc2ccsc2Cl)c(Cl)c1 (stereo not given) [Tioconazole] and CC(C)(Oc1ccc(CCNC(=O)c2ccc(Cl)cc2)cc1)C(=O)O [Bezafibrate] are within error of each other in glomerular separation: 1.29 ± 0.51 for the first, 0.842 ± 0.27 for the second.

CCCCC(C)(O)C/C=C/[C@H]1[C@H](O)CC(=O)[C@@H]1CCCCCCC(=O)OC (mixture of isomers) [Misoprostol] and CO/N=C(\C(=O)N[C@@H]1C(=O)N2C(C(=O)O)=C(C[N+]3(C)CCCC3)CS[C@H]12)c1csc(N)n1 [Cefepime hydrochloride] are within error of each other in glomerular separation: 0.763 ± 0.35 for the first, 0.845 ± 0.26 for the second.

CC(=O)/N=c1/sc(S(N)(=O)=O)nn1C [Methazolamide] and CCN(CC)C(=O)/C(C#N)=C/c1cc(O)c(O)c([N+](=O)[O-])c1 [Entacapone] are within error of each other in glomerular separation: 0.898 ± 0.5 for the first, 1.88 ± 1.4 for the second.

Cc1cn([C@H]2C=C[C@@H](CO)O2)c(=O)[nH]c1=O [Stavudine] and CC1(C)S[C@@H]2[C@H](NC(=O)[C@H](NC(=O)N3CCNC3=O)c3ccccc3)C(=O)N2[C@H]1C(=O)O [Azlocillin sodium salt] are within error of each other in glomerular separation: 0.929 ± 0.3 for the first, 0.819 ± 0.3 for the second.

O=C(NCC1CCCCN1)c1cc(OCC(F)(F)F)ccc1OCC(F)(F)F (stereo not given) [Flecainide acetate] and CC(C)(C)NC[C@@H](O)COc1cccc2c1CCCC2=O [(+) -Levobunolol hydrochloride] are within error of each other in glomerular separation: 0.977 ± 0.32 for the first, 0.984 ± 0.46 for the second.

O=C1CCc2ccc(OCCCCN3CCN(c4cccc(Cl)c4Cl)CC3)cc2N1 [Aripiprazole] and COc1cc(C(=O)OCCCN2CCCN(CCCOC(=O)c3cc(OC)c(OC)c(OC)c3)CC2)cc(OC)c1OC [Dilazep dihydrochloride] are within error of each other in glomerular separation: 0.976 ± 0.16 for the first, 1 ± 0.36 for the second.
